Inconclusive results are not listed. Calls of active or inactive are those of the source. Calls come from the whole dose curve; as a rule, active = well fitted cell-killing curve with a large enough effect in the repeat runs; inconclusive = weak or mixed curves, or effect the other way; inactive = flat fitted curve, though single readings scatter. Non-standard residues stand in square brackets, D forms with d. Residues, ends and D or L forms follow the SMILES beside them. *: point of attachment. Sta = CC(C)C[C@H](N)[C@@H](O)CC(=O)O; Isovaleryl = CC(C)CC(=O)*

The results in this text go back to PubChem BioAssay (Tox21).
% is set by controls: 0 for no effect and ±100 for the full control effect.

A short description of this test: qHTS RealTime-Glo MT Cell Viability Assay in HEK293 cells - 40 hour (AID 1224874). Note: nearly all actives have a fitted effect of over 50% in size. Particulars: RealTime-Glo luminescence, active compounds read low. An excerpt:
U.S. Tox21 Program National Center for Advancing Translational Sciences [NCATS] NIH Chemical Genomics Center [NCGC] U.S. Environmental Protection Agency [EPA] National Institutes of Environmental Health Sciences [NIEHS] National Toxicology Program [NTP] U.S. Food and Drug Administration [FDA] Tox21 Assay Overview: Measure of cell viability is critical in the cell-base assay. Analysis of cell viability is necessary for the characterization of cell responses to cytotoxic drugs and environmental stress. A RealTime-Glo MT Cell Viability Assay to monitor cell viability in real time of continues cell culture during 40 hours of compound treatment was used to screen Tox21 10K library compounds in Hek293 cells. The RealTime-Glo MT Cell Viability Assay is a nonlytic, homogeneous, bioluminescent method to measure cell viability in real time using a simple, plate-based method. The assay involves adding NanoLuc luciferase and a cell-permeant prosubstrate to cells in culture. Viable cells reduce the proprietary prosubstrate to generate a substrate for NanoLuc luciferase. This substrate diffuses from cells into the surrounding culture medium, where it is rapidly used by the NanoLuc Enzyme to produce a luminescent signal. The signal correlates with the number of viable cells, making the assay well suited for cytotoxicity studies.
Tox21 Assay Protocol Summary: The mixture of Hek293 cell suspension and reagents were dispensed at 600cells/6 ul/well in 1536-well tissue culture treated black solid bottom plates using a Multidrop dispenser. After the assay plates were incubated at a 37 C/5% CO2 incubator for 5 hours, 23 nL of compounds dissolved in DMSO, positive and negative controls was transferred to the assay plate by a pintool work station. The plates were incubated at 37 C for 40 hours. The luminescence intensity were measured at 0h, 8h, 16h, 24h, 32h and 40h time points using ViewLux plate reader during compound treatment.
With `CCCCOCCCC`, the max response is 8.08% (inactive).
As to `CC1(C)S[C@@H]2[C@H](NC(=O)Cc3ccccc3)C(=O)N2[C@H]1C(=O)O` (tested in a mixture with another compound), the max response was -2.11% (inactive).
Under `CCC(C)SSC(C)CC` (stereo not given) stands 3.14% (inactive).
Consider `C=CCCCCCCCCCCCCCC`, for which the max response is 0.625% (inactive).
In the case of `COc1cnc(NS(=O)(=O)c2ccc(N)cc2)nc1` it was 3.91% (inactive).
As for `COc1cc(S(N)(=O)=O)cc(C(=O)O)c1OC`, the max response was 0.543% (inactive).
Regarding `CC(C)OCCO`, the max response is 4.69% (inactive).
Under `COC(=O)C(c1ccccc1Cl)N1CCc2sccc2C1` (stereo not given) stands -3.35% (inactive); under `CCCCCCCCCCCCCCCC(=O)OC`, -0.62% (inactive).
Take `O=C(O)Cc1c(Cl)ccc(Cl)c1Cl`: the max response is 2.56% (inactive).
As to `CNC(C)=O`, the max response was -0.0492% (inactive).
In the case of `C=CC(=O)OCC[N+](C)(C)C`, the max response is 10.3% (inactive).
In the case of `O=C(O)/C=C(\CC(=O)O)C(=O)O` it was 4.26% (inactive).
In the case of `O=c1[nH]c(=O)c2cn[nH]c2[nH]1` it was -0.927% (inactive).
Turning to `CC/C=C\CCCCCCCCCCOC(C)=O`, the max response is -0.318% (inactive).
Take `CC[C@@]1(c2ccccc2)NC(=O)N(C)C1=O`: the max response is 14.4% (inactive).
As for `C[C@H]1COc2c(C3(N)CC3)c(F)cc3c(=O)c(C(=O)O)cn1c23`, the max response was 1.9% (inactive).
As to `CC(C)(C)NCC(O)COc1cccc2c1CCC(=O)N2` (stereo not given), the max response is 5.27% (inactive).
`Clc1cc(Cl)c(Cl)c(Cl)c1Cl`: the max response was -0.18% (inactive).
With `CC(C)(C)C(=O)NCCCC(=O)O`, the max response is 5.71% (inactive).
Take `C[Si](C)(C)O[Si](O)(O)O`: the max response is 0.476% (inactive).
Under `COC(=O)c1ccccc1Cl` stands 2.48% (inactive).
Under `CC(C)C(=O)Nc1cccc(C2CN3CCSC3=N2)c1` (stereo not given) stands 0.0338% (inactive); under `C/C=C(\C)C=O`, 8.23% (inactive).
Under `CCCc1ccc(O)c(OC)c1` stands 6.36% (inactive); under `c1cc2ccc3ccc4ccc5cccc6c(c1)c2c3c4c56`, 1.82% (inactive); under `CCCC[O][Al]([O]CCCC)[O]CCCC`, 2.78% (inactive).
Turning to `CC(C)CC(=O)N[C@H](C(=O)N[C@H](C(=O)N[C@@H](CC(C)C)[C@@H](O)CC(=O)N[C@@H](C)C(=O)N[C@@H](CC(C)C)[C@@H](O)CC(=O)O)C(C)C)C(C)C` (Isovaleryl-VV[Sta]A[Sta]-OH), the max response is 14.7% (inactive).
Under `COc1cc(C(=O)NC2CCCNC2)cc(OC)c1OC` (stereo not given) stands 1.36% (inactive); under `CCO[Si](CC(C)C)(OCC)OCC`, -8.56% (inactive).
In the case of `CCCCCCCOC(C)=O` it was -2.34% (inactive); in that of `N=C(N)S(=O)O`, 11.7% (inactive); in that of `CCOC(=O)CN1CCCC1=O`, 0.653% (inactive).
With `C=CC(=O)CC`, the max response is 0.33% (inactive).
Under `CCCCCCCCCCCCCCBr` stands -1.85% (inactive).
In the case of `NNC(=O)CCCCC(=O)NN` it was 3.47% (inactive); in that of `O=S(=O)(O)c1ccc(Cl)cc1`, 0.949% (inactive); in that of `CC(=O)/C=C/C=C1/C2CCC(C2)C1(C)C` (stereo not given), -0.661% (inactive).
In the case of `CC(O)C(CO)C(C)O` (stereo not given), the max response is -0.0675% (inactive).
In the case of `NCC1CCC(C(=O)Oc2ccc(CCC(=O)O)cc2)CC1` (stereo not given) it was 8.81% (inactive).
